Data from PubChem BioAssay (NCI).
Compounds without any hit were thinned out: in the full panel of roughly 83,000, 20% have a hit.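 96-well plates, one dose, 48 hours. Percent growth reported; active if below 10.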 Values without a mark were called inactive. Calls of active or inactive are those of the source.

The molecules below were run on HT29 colon (assay: NCI-60 one-dose screen, 48 h (100 = growth as untreated, 0 = no growth, -100 = all killed)). Conditions: 10 µM unless noted.
For `CC(=O)N1N=C(c2ccc(Cl)cc2)CC1c1c(C)nn(-c2ccccc2)c1N(C)Cc1ccccc1` (configuration not stated), the growth was 58.5%.
For `COc1ccc(-c2cnc(SCC(=O)Nc3ccc(-c4nc5ccccc5s4)cc3)n2-c2ccc(OC)cc2)cc1`, the growth was 92.7%.
Work on `COc1ccc2c(c1)[n+](=O)c(C(=O)/C=C/c1cc(OC)c(OC)c(OC)c1)c(C)n2[O-]` yielded a growth of 85.2%.
In the case of `COc1cccc(-c2nc(-c3ccc(N)cc3)co2)c1`, the growth is reported as 87.2%.
For `COc1ccc2c(c1)c(CC(=O)[Se]C)c(C)n2C(=O)c1ccc(Cl)cc1`, the growth was 2.05% (active).
Molecule `Nc1nc(SCc2cccnc2)c2ncn(C3OC(CO)C(O)C3O)c2n1` (configuration not stated) has a growth of 106%.
For `N#Cc1c(NC(=O)c2ccco2)[n+]([O-])c2cc(Cl)c(Cl)cc2[n+]1[O-]`, the growth was 103%.
Molecule `COC(=O)c1cc2oc(/C=N\NC(=O)c3cc4oc(C)c(C)c4[nH]3)cc2[nH]1` has a growth of 111%.
`O=c1oc2c(cc1-c1ccc([N+](=O)[O-])cc1)C(O)Oc1ccccc1-2` (configuration not stated) showed a growth of 99.9%.
`CC(C)Sc1nc(Cl)c(C#N)c(-c2ccc(F)cc2)n1` gave a growth of 103%.
`CCc1nn2c(-c3ccc(Cl)cc3C)c(-c3cc(OC)c(OC)c(OC)c3)nc2s1` was tested, and the growth was 66.8%.
In the case of `CCCCCN1C(=O)CCC1=O`, the growth is reported as 102%.
Work on `O=C1NCCc2c1noc2-c1ccccc1` yielded a growth of 90.5%.
Work on `CCOC(=O)c1cc2oc(/C=C/c3cc(=O)c4cc(Cl)ccc4o3)cc2[nH]1` yielded a growth of 96.6%.
`COc1cc(/C=C/C(=O)c2c(C)n([O-])c3ccccc3[n+]2=O)cc(OC)c1OC` gave a growth of 65.4%.
With `O=C(c1ccccc1)C(CN1CCCCC1)c1ccccc1` (configuration not stated) the growth was -13.4% (active).
`O=C1NC(=O)/C(=C/c2ccc(Cl)cc2Cl)N1` was tested, and the growth was 121%.
`COc1ccc(NS(=O)(=O)N2CCCCC2)cc1` showed a growth of 102%.
`C/C(=C\CCc1ccoc1)CC/C=C(\C)CCCNc1ccc(F)cc1` was tested, and the growth was 78.8%.
`Cc1cc2c(cc1C)[n+](Cc1ccc3ccccc3c1)cn2Cc1ccc2ccccc2c1` was tested, and the growth was -83.3% (active).
`O=C(NCCNC(=O)Oc1cccc2ccccc12)Oc1cccc2ccccc12` showed a growth of 108%.
With `COC(=O)[C@H](Cc1cn(C)cn1)NC(=O)[C@H](C)NC(=O)Nc1cc(C(F)(F)F)cc(C(F)(F)F)c1` the growth was -67.5% [100 µM] (active).
